Compound activity as filed in PubChem BioAssay.
Compounds with a hit are over-represented: about 3.8% of the library has one in this group of screens.
PrP UTR inh: inhibition of PrP 5' UTR reporter expression. cell-based PrP 5' UTR mRNA reporter, plate reader. inhibition, % (concentration not given with the values). 0.35% of 340,000 active; in the data active = inhibition above about 52%; note: 0 = median of the neutral control wells
Yp Topo-I inh: Yersinia pestis topoisomerase I inhibitors, primary screen, biochemical, cleavage product accumulation, plate reader, single point; DNA topoisomerase I (Yersinia pestis CO92); Y. pestis Topo-I cleavage product accumulation; activity, % at 10 µM; 0.064% of 360,000 active; AID 504884, 2011; in the data active = activity above about 50%, passing the limit was not always enough
Mtb hypoxia inh: PubChem AID 1159583. fluorescence inhibition, % (concentration not given with the values). M. tuberculosis hypoxia-regulated fluorescent reporter, fluorescence. 0.1% of 300,000 active; in the data active = fluorescence inhibition mostly above about 23%, no sharp cut-off; inactive = mostly below about 17%
PrPC TRFRET: inhibitors of human cell surface prion protein PrPC, primary screen, cell-based, TR-FRET; TR-FRET read-out; inhibition, % at 13.8 µM; 0.43% of 370,000 active; AID 720596, 2013; in the data active = inhibition above about 24%; note: 0% = median of the test wells and 100% = reference compound wells
Mtb FBA inh: Mtb FBA enzyme inhibitors, primary screen, biochemical, fluorescence, strain H37Rv. purified M. tuberculosis FBA, fluorescence read-out. inhibition, % at 1 µM. 2.3% of 360,000 active. AID 588726, 2011;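 note: 0% = vehicle and 100% = reference inhibitor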
Target sequence (P9WQA3 whole entry, looked up): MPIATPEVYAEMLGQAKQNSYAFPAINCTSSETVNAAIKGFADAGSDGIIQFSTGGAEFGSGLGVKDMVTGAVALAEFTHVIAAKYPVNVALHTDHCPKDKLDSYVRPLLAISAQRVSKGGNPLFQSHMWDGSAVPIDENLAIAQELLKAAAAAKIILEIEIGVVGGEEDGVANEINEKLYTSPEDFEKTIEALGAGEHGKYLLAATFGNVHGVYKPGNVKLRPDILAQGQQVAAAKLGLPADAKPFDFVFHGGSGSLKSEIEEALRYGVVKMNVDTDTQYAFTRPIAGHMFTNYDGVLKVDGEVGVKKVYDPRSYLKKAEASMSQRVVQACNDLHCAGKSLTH
GDH-TPI counter-1: GDH-TPI coupling enzyme inhibitors, primary screen, artefact control for M. tuberculosis FBA inhibitor project, biochemical, absorbance, full deck | 1.2% of 360,000 active | inhibition, % at 4.8 µM | GDH-TPI coupled enzyme counterscreen, NADH absorbance; in the data active = inhibition above about 30%;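 note: 0% = DMSO wells and 100% = wells lacking the enzyme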
Mtb FBA inh conf: M. tuberculosis aldolase blockers, biochemical, fluorescence, strain H37Rv, confirmation | shares compounds with Mtb FBA inh | purified M. tuberculosis FBA, fluorescence read-out | inhibition, % at 1 µM | 78% of 5,600 active;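 note: 0% = vehicle wells and 100% = reference inhibitor wells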
GDH-TPI counter-2: GDH-TPI coupling enzyme inhibitors, artefact control for M. tuberculosis FBA inhibitor project, biochemical, fluorescence, high throughput; 81% of 5,600 active; GDH-TPI coupled enzyme counterscreen; shares compounds with Mtb FBA inh; inhibition, % at 1 µM; in the data active = inhibition above about 10%
An asterisk follows results filed as active; . = no result given; + = active, no number. Cut-off read from the data, not from the text of the source, unless noted: active = inhibition above about 27%; inactive = the rest.

SMILES | PrP UTR inh | Yp Topo-I inh | Mtb hypoxia inh | PrPC TRFRET | Mtb FBA inh | GDH-TPI counter-1 | Mtb FBA inh conf | GDH-TPI counter-2
CC(=NNC(=O)Cn1ccc(C(F)(F)F)n1)c1ccc(N2CCOCC2)cc1 | . | . | 12 | . | . | . | . | .
COc1ccc2[nH]c(C(=O)NCc3ccccc3)cc2c1 | -18 | -10 | 10 | 6 | 56* | 11 | 64* | 46*
O=C(Nc1ccccc1C(=O)NCc1ccccc1)c1ccccc1 | -13 | -2 | 0 | 2 | 3 | -7 | . | .
N#CC(C(=O)CCN1C(=O)C2CC=CCC2C1=O)c1nc2ccccc2[nH]1 (stereo unspecified) | -14 | -2 | . | 3 | 47* | 19 | 26 | 20*
CCOC(=O)Cc1cc(=O)n2[nH]c(C)c(-c3ccc(Cl)cc3)c2n1 | -4 | 4 | 6 | 3 | 62* | 11 | 156* | 110*
COc1ccc(C2CC(=O)C=C(c3cccc4c3Oc3ccccc3S4)C2)cc1 (stereo unspecified) | . | . | 8 | . | . | . | . | .
O=C(NCc1ccc(F)c(F)c1)C1Cc2c(-c3ccc4c(c3)OCO4)ccnc2O1 (stereo unspecified) | . | 1 | . | 6 | 49* | -2 | 177* | 136*
Cn1c(=O)c2cc(NC(=O)NCCc3cccs3)ccc2n1C/C=C/c1ccccc1 | . | 3 | . | . | 65* | 18 | 1 | -4
NC(=O)NN=Cc1sc(=O)n(-c2ccccc2)c1Cl | . | . | -5 | . | . | . | . | .
C=CCNC(=S)NN=Cc1ccc(C)cc1C | . | . | 0 | . | . | . | . | .
O=C(O)c1cc(S(=O)(=O)O)cc(Nc2c3ccccc3nc3ccccc23)c1O | -18 | -7 | 8 | -14 | 43* | -3 | 40* | 34*
COc1ccc(/C=C\c2cc(OC)c(OC)cc2CC[N+](C)(C)C)cc1OC | -17 | -17 | -5 | -3 | 34* | 21 | 0 | -3
O=C(c1nc2nc(-c3ccc(Cl)cc3)cc(C(F)(F)F)n2n1)N1CCOCC1 | -20 | 2 | 9 | -17 | 33* | 26 | 121* | 94*
Cc1ccc(C)c(C(O)=C2C(=O)C(=O)N(CCCn3ccnc3)C2c2cccnc2)c1 (stereo unspecified) | . | . | 6 | . | . | . | . | .
Cc1ccsc1C=Nn1c(-c2cc(-c3ccccc3)n[nH]2)n[nH]c1=S | . | . | 8 | . | . | . | . | .
Cc1ccc(-c2cc(C(=O)NN=Cc3cccnc3)n[nH]2)o1 | . | . | 12 | . | . | . | . | .
Cc1onc(-c2ccccc2Cl)c1C(=O)Nc1nnc(-c2ccc(Cl)cc2Cl)s1 | -3 | -2 | 11 | 0 | 62* | 21 | 68* | 57*
CC(C)(C)OC(=O)NCc1ccc(NC(=O)c2nc[nH]c2C(=O)NC(Cc2ccccc2)C(=O)OCc2ccccc2)cc1 (stereo unspecified) | . | . | -3 | . | . | . | . | .
O=C(O)c1ccccc1-c1nc(-c2ccccc2)c(-c2ccccc2)[nH]1 | -63 | 13 | 12 | 2 | 3 | 6 | . | .
COC(=O)c1ccc(-n2c(C)cc(C(=O)CSc3ccc(NC(C)=O)cc3)c2C)cc1 | -5 | 23 | -1 | 9 | -1 | 10 | . | .
O=C(NCc1ccco1)c1cccn2c(=O)c3sccc3nc12 | -14 | 2 | 9 | -24 | 13 | 28 | . | .
CCCCC(=O)Nc1ccc(Cl)cn1 | -32 | -5 | 3 | -7 | 0 | 1 | . | .
O=C(CSc1nc2ccccc2c(=O)n1Cc1ccco1)NCc1ccccc1 | 0 | 17 | 4 | -3 | 1 | -1 | . | .
COc1cc(-c2nc3ccccn3c2N=Cc2cccc(F)c2)ccc1O | . | . | 2 | . | . | . | . | .
C/C(=N/NC(=O)c1ccc2c(c1)OCO2)c1ccc(NC(=O)C(F)(F)F)cc1 | -68 | 0 | . | 12 | 0 | 8 | . | .
